Rows were chosen to be rich in hits. Some 2.4% of all compounds tested hit in one or more screens of this group.
Nrf2 ARE act – Nrf2 pathway activation. AREc32 ARE-luciferase reporter (MCF7-derived line), luminescence, 24 h. Potency, µM (series often up to 46.1 µM), for the others: top-dose activation, most hits filed as activators. 410,000 compounds, 0.31% hits. AID 624171; note: % of control where 0% means no effect; nearly all actives have a fitted effect of over 65% in size
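AREc32 cells carrying an ARE-driven firefly luciferase reporter were seeded at 1000 cells/well in OPTI-MEM with 5% FBS, then exposed to compound for 24 hr at 37 deg C. Luminescence was read with Steady-Glo after 30 min at RT.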
PINK1 modulator – PINK1 expression modulation; PINK1 immunofluorescence, high-content cytometry, 24 h; Potency, µM (top dose mostly 76.6 µM), inactives show at the top dose activation (PINK1 increase), most hits filed as activators; 410,000 compounds, 0.2% hits; AID 624263; active = well fitted activation curve with a large enough effect; inconclusive = small, poorly fitted or top-dose-only effect; cell line not stated here; note: % of control where 0% means no effect; nearly all actives have a fitted effect of over 65% in size
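Decision-based qHTS: stable cells, 24 h exposure to five compound concentrations, CCCP as control. Fixed cells stained for PINK1 plus nuclear, mitochondrial and cell markers, cytometer read.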
Epigenetic derep – regulators of epigenetic silencing causing reporter derepression in mouse cells. AID 1865. Potency, µM (series often up to 53.9 µM), inactives show at the highest dose GFP activation, most hits filed as activators. murine LDR cells, GFP reporter derepression, 30 h. 280,000 compounds, 0.2% hits; note: % of control where 0% means no effect; nearly all actives have a fitted effect of over 60% in size
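Derepression of a silenced CMV-GFP reporter in murine LDR cells is scored by enumerating GFP-positive cells with a laser-scanning microplate cytometer after 30 hours of treatment at 37 C.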
Nrf2 inh – blocks Nrf2 signaling. A549 ARE-Fluc reporter, luciferase luminescence, 18-24 h. Potency, µM (highest dose often 46 µM), for inactives: at the top dose activity change, negative = inhibition, hits mostly inhibitors. 360,000 compounds, 2.1% hits. AID 504444; note: % is set by controls: 0 for no effect and ±100 for the full control effect; nearly all actives have a fitted effect of over 60% in size
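Quantitative HTS in A549 cells stably bearing an antioxidant response element-firefly luciferase construct. Inhibition of Nrf2-driven transcription was scored by luminescence after 18-24 h of compound exposure at 37 °C.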
A549 tox-1 – kills or reduces viability of A549 cells in Nrf2 counter-screen. A549 ARE-Fluc cells, CellTiter-Fluor viability, 18-24 h. Potency, µM (titrated, usually from 46 µM), inactives show top-dose activity change, negative = cytotoxicity, actives largely listed as inhibitors. 390,000 compounds, 0.16% hits; note: % is set by controls: 0 for no effect and ±100 for the full control effect
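Cytotoxicity counterscreen: CellTiter-Fluor fluorescence was measured in A549 ARE_Fluc cells after 18-24 h of compound exposure in a concentration series. The subsequent BugLite luminescent read reports ARE-luciferase activity.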
FLuc enzyme inh – counter-screen for Nrf2 inhibitors: firefly luciferase enzyme inhibition; purified firefly luciferase, luminescence inhibition; 1,400 compounds, 4% hits; Potency, µM (top dose mostly 57.5 µM), for inactives: at the top dose activity change, negative = inhibition, actives largely listed as inhibitors; AID 720522; shares compounds with Nrf2 inh; note: % is set by controls: 0 for no effect and ±100 for the full control effect; nearly all actives have a fitted effect of over 65% in size
Target sequence (P08659 whole entry, looked up): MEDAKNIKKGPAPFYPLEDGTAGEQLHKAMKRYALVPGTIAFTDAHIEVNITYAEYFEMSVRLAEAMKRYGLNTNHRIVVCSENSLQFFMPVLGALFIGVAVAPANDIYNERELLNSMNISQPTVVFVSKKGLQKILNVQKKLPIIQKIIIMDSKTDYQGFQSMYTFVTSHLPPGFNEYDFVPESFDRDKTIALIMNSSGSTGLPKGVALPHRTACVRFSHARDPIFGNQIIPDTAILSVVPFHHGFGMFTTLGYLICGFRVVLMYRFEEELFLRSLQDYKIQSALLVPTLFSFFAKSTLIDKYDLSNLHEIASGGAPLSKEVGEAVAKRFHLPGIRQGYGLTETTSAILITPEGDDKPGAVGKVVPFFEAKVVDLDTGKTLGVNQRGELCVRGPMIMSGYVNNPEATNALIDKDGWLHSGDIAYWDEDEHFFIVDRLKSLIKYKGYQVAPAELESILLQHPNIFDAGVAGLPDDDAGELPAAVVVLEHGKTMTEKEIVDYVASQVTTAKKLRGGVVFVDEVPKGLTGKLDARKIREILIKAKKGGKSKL
A549 tox-2 – counter-screen for Nrf2 inhibitors: cytotoxicity in A549 ARE cells | shares compounds with Nrf2 inh | A549 ARE-Fluc cells, cytotoxicity counterscreen | Potency, µM (doses to about 46.1 µM), for the others: at the top dose activity change, negative = cytotoxicity, actives largely listed as inhibitors | 1,400 compounds, 2% hits;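 note: cells exposed to compounds for 18 to 24 hours; % is set by controls: 0 for no effect and ±100 for the full control effect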
Nrf2 ARE inh – confirmation of Nrf2 inhibitors in A549 ARE reporter cells; shares compounds with Nrf2 inh; Potency, µM (series often up to 46.1 µM), inactives show top-dose activity change, negative = inhibition, usual class: inhibitors; AID 720524; A549 ARE-firefly luciferase reporter, luminescence; 1,400 compounds, 74% hits; note: % is set by controls: 0 for no effect and ±100 for the full control effect; nearly all actives have a fitted effect of over 65% in size
An asterisk follows results filed as active; [ ] = remark or other dose. Unless noted, calls come from the whole dose curve; as a rule, active = well fitted curve in the direction sought with a large enough effect; inconclusive = small, poorly fitted or top-dose-only effect, or another doubt; inactive = no such curve, though single readings can be large; an effect the other way counts as inactive or inconclusive. Potency is the fitted concentration of half-maximal effect.

`CCOC(=O)C(=Cc1ccc(F)cc1)C(=O)OCC` gave Epigenetic derep 1%.
CN(Cc1ccc(F)cc1)C(=O)c1cccc(S(=O)(=O)NCc2ccccc2)c1 was read as Nrf2 ARE act 4%, PINK1 modulator 4%, Nrf2 inh inconclusive and A549 tox-1 -1%.
For COc1ccc(Cl)cc1NC(=O)CSC1=Nc2ccccc2C2=NC(CCC(=O)NCc3ccc(F)cc3)C(=O)N12 (configuration not stated) the results were Nrf2 ARE act 8%, PINK1 modulator 1%, Epigenetic derep 4%, Nrf2 inh 3.7µM*, A549 tox-1 inconclusive, FLuc enzyme inh 4%, A549 tox-2 inconclusive and Nrf2 ARE inh 15µM*.
Screening CCc1c2c(nc3cccc(OC)c13)OC(CC)C2 (configuration not stated) returned Epigenetic derep 2%.
Screening CSc1ccc(-c2sc(Nc3ccccc3)n[n+]2-c2ccccc2)cc1 returned Nrf2 ARE act 6%, PINK1 modulator 2%, Nrf2 inh 16% and A549 tox-1 3%.
Screening CCOC(=O)N1CCN(Cc2ccc3c(c2)CN(C(=O)c2ccc(C#CC(C)(C)O)o2)CCO3)CC1 returned PINK1 modulator 1%.
For O=C(Nc1ccccc1Cl)N1CCCN(c2nc(-c3ccccc3)ns2)CC1 the results were Nrf2 ARE act 4%, PINK1 modulator 4%, Epigenetic derep 2%, Nrf2 inh inconclusive and A549 tox-1 -16%.
`COC(=O)c1ccc2c(c1O)C(=O)c1ccccc1C2=O` gave Nrf2 ARE act 2%, PINK1 modulator -3%, Epigenetic derep 0%, Nrf2 inh 3.3µM*, A549 tox-1 inconclusive, FLuc enzyme inh 11µM*, A549 tox-2 3.7µM* and Nrf2 ARE inh 3.7µM*.
O=C(Nc1ccc2oc(-c3cccnc3)nc2c1)c1ccc(-c2cccc(OC(F)(F)F)c2)o1 was read as Nrf2 ARE act 4%, PINK1 modulator inconclusive, Epigenetic derep -1%, Nrf2 inh 1.5µM*, A549 tox-1 -3%, FLuc enzyme inh -24%, A549 tox-2 -9% and Nrf2 ARE inh 1.8µM*.
`COCCNC(=O)C1CCN(C(=O)c2cc3sccc3n2Cc2ccc(Cl)cc2)CC1` gave Nrf2 ARE act 0%, PINK1 modulator 0%, Epigenetic derep 0%, Nrf2 inh 8.2µM*, A549 tox-1 inconclusive, FLuc enzyme inh 3%, A549 tox-2 -24% and Nrf2 ARE inh 5.8µM*.
CC1(C)CC(N2CCN(c3ccccc3)CC2)=CC(=[N+]2CCCC2)C1 was read as Nrf2 ARE act 0%, PINK1 modulator -3%[38.3 µM], Epigenetic derep -5%, Nrf2 inh inconclusive, A549 tox-1 -6%, FLuc enzyme inh 2%, A549 tox-2 -13% and Nrf2 ARE inh 4.6µM*.
`CCc1nnc(NC(=O)c2ccc(OCc3c(C)noc3C)c(OC)c2)s1` gave Nrf2 ARE act 0%, PINK1 modulator 4%, Epigenetic derep 0%, Nrf2 inh 5.8µM*, A549 tox-1 0%, FLuc enzyme inh 2%, A549 tox-2 5% and Nrf2 ARE inh 15%.
Screening N#CCc1ccc(NC(=O)c2ccc(CN3CCc4ccccc4C3)cc2)cc1 returned Nrf2 ARE act 4%, PINK1 modulator 13%, Nrf2 inh 5.2µM*, A549 tox-1 0%, FLuc enzyme inh -15%, A549 tox-2 7% and Nrf2 ARE inh inconclusive.

Screening results as filed in PubChem BioAssay.
